Test results reported in the supplement of paper PMC7380943.

tested on: CLZ3 (HCA2 human fibroblast dual HR-NHEJ reporter); assay: HR repair efficiency (tdTomato+ cells) relative to control (log10 fold); higher = more homologous recombination; settings: 5 µM; doxycycline 0.5 ug/mL
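Further: compound given one day before doxycycline, which switches on I-SceI endonuclease expression to create double-strand breaks within the integrated reporter.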

| SMILES | HR repair efficiency (log10) |
| --- | --- |
| CCCCCCCCCCCCCCCC(=O)OC [Methyl Palmitate] | 0.0601 |
| CC1(C)[C@@H](O)CC[C@]2(C)[C@H]3CC=C4[C@@H]5C[C@@]6(C)C[C@H](OC6=O)[C@]5(C)CC[C@@]4(C)[C@]3(C)CC[C@@H]12 [Wilforlide A] | 0.00171 |
| C[C@@H]1CC[C@@]2(OC1)O[C@H]1C[C@H]3[C@@H]4CC=C5C[C@@H](O)C[C@@H](O[C@@H]6O[C@H](C)[C@H](O)[C@H](O[C@@H]7OC[C@@H](O)[C@H](O)[C@H]7O)[C@H]6O[C@@H]6O[C@@H](C)[C@H](O)[C@@H](O)[C@H]6O)[C@]5(C)[C@H]4CC[C@]3(C)[C@H]1[C@@H]2C [Ophiopogonin D] | -0.0693 |
| COc1cc(-c2cc(=O)c3c(O)c(OC)c(O)cc3o2)ccc1O [Jaceosidin] | -0.105 |
| C[C@@H]1O[C@@H](O[C@H]2[C@H](Oc3c(-c4ccc(O)cc4)oc4cc(O)cc(O)c4c3=O)O[C@H](CO)[C@@H](O)[C@@H]2O)[C@H](O)[C@H](O)[C@H]1O [Kaempferol 3-O-Neohesperidoside] | 0.307 |
| CC1(C)CC[C@]2(C(=O)O)CC[C@]3(C)C(=CC[C@@H]4[C@@]5(C)CC[C@H](O)[C@@](C)(CO)[C@@H]5CC[C@]43C)[C@@H]2C1 [Hederagenin] | -0.0988 |
| O=C(O)c1cc(O)c(O)c(O)c1 [Gallic acid] | -0.11 |
| CC(C)=CCc1c(-c2ccc(O)cc2O)oc2c([C@H]3C=C(C)C[C@@H](c4ccc(O)cc4O)[C@@H]3C(=O)c3ccc(O)cc3O)c(O)cc(O)c2c1=O [Kuwanon G] | 0.129 |
| COc1ccccc1 [Anisole] | 0.043 |
| COC(=O)C1=CO[C@@H](O[C@@H]2O[C@H](CO)[C@@H](O)[C@H](O)[C@H]2O)[C@@H]2C(CO)=CC[C@H]12 [Geniposide] | 0.172 |
| C=C(C)[C@@H]1CC[C@]2(C(=O)O)CC[C@]3(C)[C@H](CC[C@@H]4[C@@]5(C)CCC(=O)C(C)(C)[C@@H]5CC[C@]43C)[C@@H]12 [Liquidambaric Acid] | 0.0487 |
| COc1cc(OC)c(CCC(=O)c2ccc(O)cc2)c(OC)c1 | 0.0988 |
| O=C(C=Cc1ccc(O)c(O)c1)O[C@H]1[C@H](O)C[C@](O)(C(=O)O)C[C@H]1OC(=O)C=Cc1ccc(O)c(O)c1 [Isochlorogenic Acid C (4,5-Di-O-Caffeoylquinic Acid)] | -0.0644 |
| COc1cc2c(cc1OC)[C@@H]1Cc3ccc(OC)c(OC)c3CN1CC2 [Rotundine] | 0.112 |
| C/C=C/c1cc(OC)c2c(c1)C(C)C(c1ccc(O)c(OC)c1)O2 (centres undefined) [Dehydrodiisoeugenol] | -0.0825 |
| COc1c2c(cc3oc(C)cc(=O)c13)O[C@H](C(C)(C)O)C2 [5-O-Methylvisamminol] | -0.14 |
| COc1c(O)cc2oc(-c3ccccc3)cc(=O)c2c1O [Oroxylin A] | 0.0534 |
| O=c1cc(-c2ccc(O)cc2)oc2c([C@@H]3O[C@H](CO)[C@@H](O)[C@H](O)[C@H]3O)c(O)c([C@@H]3OC[C@H](O)[C@H](O)[C@H]3O)c(O)c12 [Isoschaftoside] | 0.0575 |
| C[C@@H]1O[C@@H](OC[C@H]2O[C@@H](OCCc3ccc(O)c(O)c3)[C@H](O)[C@@H](O)[C@@H]2O)[C@H](O)[C@H](O)[C@H]1O [Forsythoside E] | 0.0386 |
| COc1cc(OC)c2ccc(=O)oc2c1 [Citropten] | 0.0946 |

| SMILES | HR repair efficiency (log10) |
| --- | --- |
| O=C(OCC1=C[C@@H](O)[C@@H]2C=CO[C@@H](O[C@@H]3O[C@H](CO)[C@@H](O)[C@H](O)[C@H]3O)[C@H]12)c1ccc(O)cc1 [Agnuside] | 0.106 |
| COC(=O)C1=CO[C@@H](O[C@@H]2O[C@H](CO)[C@@H](O)[C@H](O)[C@H]2O)[C@@H]2[C@@H](C)[C@@H](O)C[C@H]12 [Loganin] | 0.191 |
| C=C1CC[C@H]2C(=C)CC[C@H]3C(=C)C(=O)O[C@@H]3[C@@H]12 [Dehydrocostus Lactone] | 0.03 |
| C[C@]12C[C@@H](O)[C@@H]3C[C@@]1(O[C@@H]1O[C@H](CO)[C@@H](O)[C@H](O)[C@H]1O)[C@@]3(COC(=O)c1ccccc1)C(=O)O2 [Albiflorin] | 0.153 |
| CC(CC(=O)C[C@@H](C)[C@H]1CC(=O)[C@@]2(C)C3=C(C(=O)C[C@]12C)[C@@]1(C)CCC(=O)C(C)(C)[C@@H]1C[C@@H]3O)C(=O)O (some centres undefined) [Ganoderic Acid D] | -0.241 |
| CC(C)=CCC/C(C)=C/CC/C(C)=C/CC/C(C)=C/CC/C(C)=C/CC/C(C)=C/CC/C(C)=C/CC/C(C)=C/CC/C(C)=C/CO [Solanesol] | -0.0545 |
| O=C1/C(=C2\Nc3ccccc3C2=O)Nc2ccccc21 [Indigotin] | -0.105 |
| C[C@H](CC(=O)C[C@@H](C)[C@H]1C[C@H](O)[C@@]2(C)C3=C(C(=O)C[C@]12C)[C@@]1(C)CCC(=O)C(C)(C)[C@@H]1C[C@@H]3O)C(=O)O [Ganoderic Acid A] | 0.159 |
| CCCCC[C@H](O)CC(=O)CCc1ccc(O)c(OC)c1 [6-Gingerol] | 0.0839 |
| COc1ccc(/C=C/C(=O)O)cc1O [Isoferulic Acid] | 0.0607 |
| OC[C@H]1O[C@H](OC[C@H]2O[C@@H](O[C@@H]3OC=C[C@H]4[C@H](O)[C@@H]5O[C@]5(CO)[C@@H]34)[C@H](O)[C@@H](O)[C@@H]2O)[C@H](O)[C@@H](O)[C@H]1O [Rehmannioside A] | -0.0566 |
| C/C=C/c1cc(OC)c2c(c1)[C@H](C)[C@@H](c1ccc3c(c1)OCO3)O2 [Licarin B] | 0.192 |
| COc1cc(C2Oc3cc([C@H]4Oc5cc(O)cc(O)c5C(=O)[C@@H]4O)ccc3OC2CO)ccc1O (some centres undefined) [Silybin (Silymarin)] | 0.183 |
| O=C(O)c1ccccc1O [Salicylic acid] | 0.0351 |
| O=C(/C=C/c1ccc(O)c(O)c1)OC1CC(OC(=O)/C=C/c2ccc(O)c(O)c2)(C(=O)O)CC(O)C1O (centres undefined) [1,3-Dicaffeoylquinic Acid] | -0.0122 |
| COc1cc(/C=C/c2ccc(O)cc2)cc(OC)c1 [Pterostilbene] | 0.242 |
| C[C@H](CC[C@@]1(O)O[C@H]2C[C@H]3[C@@H]4CC=C5C[C@@H](O[C@@H]6O[C@H](CO)[C@@H](O[C@@H]7O[C@@H](C)[C@H](O)[C@@H](O)[C@H]7O)[C@H](O)[C@H]6O[C@@H]6O[C@@H](C)[C@H](O)[C@@H](O)[C@H]6O)CC[C@]5(C)[C@H]4CC[C@]3(C)[C@H]2[C@@H]1C)CO[C@@H]1O[C@H](CO)[C@@H](O)[C@H](O)[C@H]1O [Protodioscin] | -0.042 |
| COc1cc2c(cc1OC)[C@@H]1Cc3ccc(OC)c(OC)c3CN1CC2 [Tetrahydropalmatine] | 0.0375 |
| C[C@H]1[C@H](C)CC[C@]2(C(=O)O)CC[C@]3(C)C(=CC[C@@H]4[C@@]5(C)CC[C@H](O)C(C)(C)[C@@H]5CC[C@]43C)[C@H]12 [Ursolic Acid] | -0.12 |
